Bioassay records (PubChem BioAssay)
CYP2C9 inhib: blocks human cytochrome P450 2C9. P11712. CYP2C9 Supersomes, luciferin-H conversion, luminescence. inhibition, % at 5 µM. 96,000 compounds, 20% hits;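 active = blocking of liver enzyme CYP2C9 beyond about 50% at 5 µM, limit read from the data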
D1 mod: allosterically modulates the human D1 dopamine receptor | HEK293 D1, CRE-luciferase, dopamine EC30 potentiation; actives deviate in either direction | B-score at 10 µM | 58,000 compounds, 5.9% hits;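 active = luminescence count or its row- and column-corrected plate score outside the 99.7% band of the plate's sample wells, on either side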
CYP2C19 inhib: human CYP2C19 inhibition; P33261; CYP2C19 Supersomes, luciferin-H EGE luminescence, 30 min; inhibition, % at 5 µM; 96,000 compounds, 21% hits; AID 778;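 active = CYP2C19 inhibition above a set limit at 5 µM in the primary screen, cut at about 50% in these data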;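 note: plate controls were negative control wells for no effect and 2.5 mM tranylcypromine positive control for full effect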
Target sequence (P33261 whole entry, looked up): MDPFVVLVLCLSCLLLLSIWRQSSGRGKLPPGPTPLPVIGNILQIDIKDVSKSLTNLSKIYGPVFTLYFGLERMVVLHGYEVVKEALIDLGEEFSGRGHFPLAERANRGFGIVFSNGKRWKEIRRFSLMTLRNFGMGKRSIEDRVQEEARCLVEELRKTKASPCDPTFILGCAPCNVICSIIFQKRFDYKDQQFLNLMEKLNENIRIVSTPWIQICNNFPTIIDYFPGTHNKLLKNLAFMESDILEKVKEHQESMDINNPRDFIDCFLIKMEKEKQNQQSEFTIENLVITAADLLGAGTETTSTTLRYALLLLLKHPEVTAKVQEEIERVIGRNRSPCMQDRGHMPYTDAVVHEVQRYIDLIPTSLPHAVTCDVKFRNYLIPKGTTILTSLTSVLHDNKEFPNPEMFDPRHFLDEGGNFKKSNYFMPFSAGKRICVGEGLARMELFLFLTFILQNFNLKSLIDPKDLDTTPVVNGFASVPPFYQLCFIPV
CYP2C9 act: CYP2C9 (human) activation; recombinant CYP2C9, luciferin-H conversion, luminescence; active compounds read high; factor 1 = untreated enzyme, 0 = blocked; activation factor at 5 µM; P11712; 96,000 compounds, 1.4% hits;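 active = activation factor of 2 or more for CYP2C9 at a 5 µM dose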;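 note: 0 = sulfaphenazole-blocked wells and 1 = vehicle-only wells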
CYP2C19 act: activators of human cytochrome P450 2C19; P33261; activation factor at 5 µM; recombinant CYP2C19, luciferin-H EGE luminescence; active compounds read high; 0 = fully inhibited enzyme, 1 = untreated enzyme; 96,000 tested, under 10 active;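 active = activation factor of at least 2 at 5 µM in the primary screen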;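 note: 0 = wells with 2.5 mM tranylcypromine and 1 = vehicle-only wells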
hDAT+cocaine: changed human dopamine transporter uptake under cocaine IC80; 110,000 compounds, 1.3% hits; AID 449768; B-score at 10 µM; LLC-PK1 hDAT cells, [14C]-dopamine uptake with cocaine IC80; actives deviate in either direction;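 active = Z score or B-score, a plate-position-corrected score, falls beyond the plate's 99.7% confidence bounds, in either direction; inactive = both scores lie inside the 99.7% bounds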;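 note: scored against the spread of the other compound wells on the same plate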
* marks the source's active call; other numbers are inactive results; . = not tested or not shown. In the library only some 28% were active in any assay of this set; here they are far more common.

SMILES	CYP2C9 inhib	D1 mod	CYP2C19 inhib	CYP2C9 act	CYP2C19 act	hDAT+cocaine
CCCCC(=O)OCC(=O)c1[nH]c(C)c(C(=O)OCC)c1C	83*	.	-13	0.2	1.1	-0.83
COc1cc(NC(=O)CN(C)S(=O)(=O)c2ccc(C)cc2)cc(OC)c1	-77	-0.23	82*	1.8	0.2	0.42
O=c1c2ccccc2nc(SCc2nc3ccccc3s2)n1Cc1ccco1	55*	0.92	16	0.5	0.8	-0.49
C=CCN1C(=O)/C(=C2/Sc3ccccc3N2C)SC1=Nc1c(C)n[nH]c1C	25	2.8	12	0.8	0.9	-0.063
COc1ccc(C(=O)Nc2sc(C)c(-c3ccccc3)c2C#N)cc1OC	-83	.	35	1.8	0.7	0.016
CCc1nnc(NC(=O)C2CCCN2S(=O)(=O)c2ccc(C)cc2)s1 (stereo not given)	65*	0.17	23	0.4	0.8	-1.1
Cc1ccc(S(=O)(=O)N2Cc3ccccc3CC2C(=O)Nc2ccc3c(c2)OCO3)cc1 (stereo not given)	97*	.	98*	0	0	-0.055
O=C(CCOc1ccccc1)NCC(c1ccco1)N1CCCCC1 (stereo not given)	2	-0.82	66*	1	0.3	-0.61
CCCNC(=O)c1cc(-c2ccco2)on1	.	-1	.	.	.	0.42
CS(=O)(=O)N(CCC(=O)O)Cc1ccccc1	-16	0.022	-12	1.2	1.1	-1.5
Oc1ccc2ccccc2c1/C=N/n1cnnc1	.	.	.	.	.	-0.087
CCCCOC(=O)c1ccc(NC(=O)c2ccoc2C)cc1	20	0.093	39	0.8	0.6	-0.67
CCCC1=C(C(=O)OCC)C(c2ccccc2OCC)NC(=O)N1C (stereo not given)	81*	-1.8	81*	0.2	0.2	-0.11
COc1ccc([N+](=O)[O-])cc1NC(=S)NC(NC(=O)Cc1ccc(OC)c(OC)c1)C(Cl)(Cl)Cl (stereo not given)	58*	.	31	0.4	0.7	-0.48
CCCCn1c(SCC(=O)N2CCCCC2)nc2cc(S(N)(=O)=O)ccc21	24	-0.81	9	0.8	0.9	-1.5
c1ccc(COc2ccc(CN3CCN(c4ccccn4)CC3)cc2)cc1	59*	.	38	0.4	0.6	0.51
CC(=O)Nc1ccc(Cl)cc1C(=O)O	3	0.025	-2	1	1	0.92
CC(C)c1ccc(NC(=O)CSc2nc3c(c(=O)[nH]2)CCC3)cc1	60*	.	14	0.4	0.9	-0.2
COc1ccccc1CNC(=O)/C=C/c1cc2c(cc1Br)OCO2	-36	.	4	1.4	1	-0.28
Clc1ccccc1-c1nc(-c2cccnc2)no1	13	-1.5*	36	0.9	0.6	1.7
Oc1ccc(N2CCN(C(c3cccs3)c3nnnn3CCc3ccccc3)CC2)cc1 (stereo not given)	27	-0.39	-12	0.7	1.1	1.1
CCC(Sc1nc(C)cc(=O)[nH]1)C(=O)Nc1nc(-c2ccccc2)cs1 (stereo not given)	88*	.	71*	0.1	0.3	1.6
COc1cccc(NC(=O)CCCn2c(=S)[nH]c3ccccc3c2=O)c1	78*	.	63*	0.2	0.4	1.6
CCC1Oc2ccc(C)cc2N(CC(=O)N(Cc2ccncc2)Cc2ccco2)C1=O (stereo not given)	.	.	.	.	.	0.012
Cc1ccc(C(=O)NNC(=S)Nc2cccc(Cl)c2Cl)cc1[N+](=O)[O-]	76*	.	25	0.2	0.8	-0.82
SMILES	CYP2C9 inhib	D1 mod	CYP2C19 inhib	CYP2C9 act	CYP2C19 act	hDAT+cocaine
COc1cc(-c2nn3c(-c4ccco4)nnc3s2)cc(OC)c1OC	28	.	1	0.7	1	.
CC1=CCC2C(=O)N(c3nc(C)cc(C)n3)C(=O)C2C1 (stereo not given)	6	-0.027	7	0.9	0.9	0.11
COc1ccc(NC(=O)C2CCN(S(=O)(=O)c3c(C)noc3C)CC2)cc1Cl	68*	.	78*	0.3	0.2	-1.8
CCOC(=O)C1=C(CSc2nc(CC)c(C)cc2C#N)OC(N)=C(C#N)C1c1ccccc1 (stereo not given)	68*	.	49	0.3	0.5	0.6
CCn1c(SC(C)C(=O)O)nc2sc3c(c2c1=O)CCC3 (stereo not given)	74*	0.34	-5	0.3	1.1	1.2
COc1cc(-c2nnc(COc3ccc4ccccc4c3)o2)cc(OC)c1OC	49	0.5	46	0.5	0.5	.
O=C(/C=C/c1ccccc1)NC(=S)Nc1ccc(N2CCOCC2)c(Cl)c1	4	.	-1	1	1	.
CC(C)C(=O)Nc1nnc(CSCc2ccccc2F)s1	42	.	70*	0.6	0.3	0.43
CCOc1ccc(C(=S)N2CCCC2)cc1	21	.	89*	0.8	0.1	-0.028
Cc1c(C(=O)N2CCCCC2)sc(NC(=O)C2CC2)c1C#N	56*	1.1	54*	0.4	0.5	0.17
O=C(CCn1c(=O)[nH]c2ccccc2c1=O)Nc1ccccc1	47	-0.28	53*	0.5	0.5	0.31
CCOC(=O)CSc1ncc(OC)c(Sc2ccc(Cl)cc2)n1	58*	.	30	0.4	0.7	-0.45
CCC1(CC)Cc2ccccc2C(Nc2c(C)n(C)n(-c3ccccc3)c2=O)=N1	14	.	9	0.9	0.9	-0.17
COCCn1c(SCC(=O)NCc2ccccc2)nnc1-c1ccco1	.	.	.	.	.	-0.18
CCCOc1ccc(-c2nnc(-c3cccs3)o2)cc1	.	.	.	.	.	-1
COc1ccc(N(CC(=O)N2CCCC(C)C2)S(=O)(=O)c2c(C)nn(C)c2C)cc1 (stereo not given)	37	.	53*	0.6	0.5	0.66
COC(=O)C[C@H]1c2cc(C(F)(F)F)ccc2S(=O)(=O)N1C(C)(C)C	.	.	.	.	.	-0.66
COc1ccc(N(CC(=O)N2c3ccccc3CC2C)S(=O)(=O)c2c(C)nn(C)c2C)cc1 (stereo not given)	77*	.	80*	0.2	0.2	1.2
COc1ccc(-n2ccnc2SCC(=O)NCc2ccc3c(c2)OCO3)cc1	94*	0.7	100*	0.1	0	0.27
CC(c1ccco1)N(C(=O)Nc1ccc(Cl)cc1)c1ccccn1 (stereo not given)	56*	-0.052	85*	0.4	0.2	1.3
Cc1onc(-c2ccccc2)c1C(=O)NC(C)C1CCCO1 (stereo not given)	4	.	3	1	1	0.25
